In PubChem BioAssay AID652048 (National Center for Advancing Translational Sciences (NCATS), 2013) one finds max activation data, which are given here for 49 molecules.

“And” between values parts separate entries of the source, which are not always exact repeats. Equal values may be shown once. Hit rate of the full screen: of about 410,000 compounds, about 2,400 (0.59%) were called active. No stated cut-off is given here; in the data, active means max activation above about 30%; inactive means the rest. Only a selection was taken, and actives are over-represented in it overall. Where a SMILES comes first, the peptide text is derived from it. Bridges are numbered along the chain shown (N, C = ends). [ ]: non-standard residue; d: D form. The star is where a group is joined. X1 = CC[C@H](C)CCCCC(=O)*; Dab = NCC[C@H](N)C(=O)O

The target in the assay is D(3) dopamine receptor (Homo sapiens) (UniProt P35462). Nature of the assay: qHTS of D3 Dopamine Receptor Agonist: qHTS. Further: 0% is about no effect. The settings on record: D3R DiscoveRx beta-arrestin cells, luminescence, 90 min; hits give high values. In short, it runs like this: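 Agonist mode: compounds and dopamine controls were applied to plated cells for 90 min at 37 degrees C after an overnight attachment at 1500 cells/well. Luminescent read-out followed 30 - 60 minutes at room temperature with DiscoveRx detection reagent.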
Chain of D(3) dopamine receptor (Homo sapiens) (P35462 whole entry, looked up): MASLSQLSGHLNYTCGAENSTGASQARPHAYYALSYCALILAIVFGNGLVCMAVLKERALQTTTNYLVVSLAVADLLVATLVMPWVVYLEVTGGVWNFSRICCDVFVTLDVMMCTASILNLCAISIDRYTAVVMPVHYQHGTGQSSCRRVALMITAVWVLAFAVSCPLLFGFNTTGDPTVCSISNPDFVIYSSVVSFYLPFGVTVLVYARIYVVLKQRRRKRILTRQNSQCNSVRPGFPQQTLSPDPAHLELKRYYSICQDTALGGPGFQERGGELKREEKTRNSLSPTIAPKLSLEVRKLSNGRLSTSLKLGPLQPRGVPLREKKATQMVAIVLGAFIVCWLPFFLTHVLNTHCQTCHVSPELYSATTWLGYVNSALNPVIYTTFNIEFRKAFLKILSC
In the case of `CCc1ccc(OCC(O)CN2CCN(CCO)CC2)cc1` (centres undefined), the max activation was -6.12% (inactive).

Regarding `CCOc1ccc(/C=C/C(=O)OCC(=O)c2ccccc2OC)cc1OC`, the max activation is 3.52% (inactive).

Take `COC(=O)C1CC2=C(CC(C)(C)CC2=O)N(c2ccccc2)C1=O` (centres undefined): the max activation is 32.1% (active).

`Nc1nc(/C(=C/CC(=O)O)C(=O)N[C@@H]2C(=O)N3C(C(=O)O)=CCS[C@H]23)cs1`: the max activation was 4.45% (inactive).

Take `COc1ccccc1CNS(=O)(=O)c1ccc2c(c1)NC(=O)CS2`: the max activation is 5.98% (inactive).

Consider `COc1cc2c(cc1OC)CC(=O)N(CCCN(C)C[C@H]1Cc3cc(OC)c(OC)cc31)CC2`, for which the max activation is -16.3% (inactive).

With `Cc1ccccc1CN1CCC(CNC(=O)c2cc3ccc4cccnc4c3[nH]2)CC1`, the max activation was -21.1% (inactive).

On to `COc1ccc([C@H]2CC(=O)C=C(c3ccc(CO)cc3)C2)cc1`, for which the max activation is 10.9% (inactive).

On to `CCOc1ccc(OCC)c(-c2c(=O)n(OCc3ccc(Cl)cc3)c3ccccc3[n+]2[O-])c1`, for which the max activation was 39.5% (active).

Regarding `Cn1c(=O)c2c(nc(Br)n2CCSc2nc3ccccc3o2)n(C)c1=O`, the max activation is 4.26% (inactive).

On to `Cc1ccc2c(=O)c(C(=O)c3ccc(F)cc3)cn(CC(=O)NC3CCCCC3)c2n1`, for which the max activation was -2.6% (inactive).

As to `NC(=O)C(=O)N/N=C/c1ccc([N+](=O)[O-])o1`, the max activation is -13.9% (inactive).

Take `COc1ccc(S(=O)(=O)NCc2cccn2Cc2cccc(C)c2)cc1Cl`: the max activation was -14.5% (inactive).

Regarding `O=C1OC(/C=C/c2ccccc2)=NC/1=C/c1ccco1`, the max activation is 30.1% (active).

For `O=C1N(Cc2ccccc2)c2ccc(Cl)cc2C1(O)c1c[nH]c2ccccc12` (centres undefined), the max activation is 8.47% (inactive).

Turning to `CCC(=O)N1CCc2cc(Br)cc(S(=O)(=O)NCc3ccc(Cl)cc3)c21`, the max activation is -15.3% (inactive).

Take `O=C(NCCN1C(=O)S/C(=C\c2cccnc2)C1=O)c1ccc(S(=O)(=O)N2CCCC2)cc1`: the max activation was 31.1% (active).

`CCN1C(=NCCc2cccnc2)N[C@@H](c2ccccc2)C(C(=O)OC)=C1C`: the max activation is -55.8% (inactive).

Turning to `Cc1cccc(N2CCN(C(=O)CCSCc3ccccc3F)CC2)c1C`, the max activation was -6.07% (inactive).

Turning to `COc1cc(-n2c(C)nc3cc(C(=O)NCc4ccco4)ccc32)cc(OC)c1OC`, the max activation is -12.8% (inactive).

As to `CCOc1ccc(S(=O)(=O)c2cn(Cc3ccccc3)c3ccc(OCC)cc3c2=O)cc1`, the max activation is 6.37% (inactive).

As to `CC(C)CCNC(=O)c1[nH]c(C(F)(F)F)nc1-c1ccccc1`, the max activation was 83.5% (active).

Consider `CCOC(=O)c1cc(-c2ccccc2C)n(Cc2cc(C)no2)n1`, for which the max activation is 59.5% (active).

For the molecule `COc1ccc2ncc3c(-c4ccc(C)c(C)c4)nn(CC(=O)NC4CCCC4)c3c2c1`, the max activation is -3.77% (inactive).

Turning to `COC(=O)c1ccc(NC(=O)CCc2c(C)nn(-c3ccc(N4CCCC4)nn3)c2C)cc1`, the max activation is -2.49% (inactive).

As for `CC[C@H](C)CCCCC(=O)N[C@@H](CCN)C(=O)N[C@H](C(=O)N[C@@H](CCN)C(=O)N[C@H]1CCNC(=O)[C@@H]([C@H](C)O)NC(=O)[C@H](CCN)NC(=O)[C@H](CCN)NC(=O)[C@H](CC(C)C)NC(=O)[C@@H](CC(C)C)NC(=O)[C@H](CCN)NC1=O)[C@@H](C)O` (X1-[Dab]T[Dab][Dab][Dab][dL]L[Dab][Dab][dT]; lactam 4-C), the max activation is -1.99% (inactive).

With `CO[C@H]1[C@@H](O)[C@H](N)[C@@H](O[C@H]2O[C@H]([C@H](C)N)CC[C@H]2N)[C@H](O)[C@@H]1N(C)C(=O)CN`, the max activation was 4.34% (inactive).

Consider `C=C1CC[C@H](O)CC1=C/C=C1\CCC[C@]2(C)[C@@H]([C@H](C)/C=C/[C@H](C)C(C)C)CC[C@@H]12`, for which the max activation is 14.3% (inactive).

As to `COc1cc(CNCc2ccc3c(c2)OCO3)c([N+](=O)[O-])cc1OC`, the max activation was -8.17% (inactive).

Regarding `COc1cc2c(cc1OC)[C@@H](Cc1cc(OC)c(OC)c(OC)c1)[N+](C)(CCCOC(=O)CC/C=C/CCC(=O)OCCC[N+]1(C)CCc3cc(OC)c(OC)cc3[C@H]1Cc1cc(OC)c(OC)c(OC)c1)CC2` (some centres undefined), the max activation is 4.34% (inactive) and 3.72% (inactive).

For `NC(=O)C1CCN(C(=O)COc2ccc3c4c(c(=O)oc3c2)CCC4)CC1`, the max activation was -9.64% (inactive).

In the case of `O=C(Cn1nnc(-c2ccccc2)n1)N/N=C/c1ccc(-c2ccc(Cl)cc2)o1`, the max activation was 34.9% (active).

`CCc1ccc(CN(Cc2ccco2)C(=O)c2ccccc2Cl)cc1`: the max activation is -16.7% (inactive).

With `O=C(Nc1cc(Br)ccc1F)c1nc[nH]c1C(=O)NCc1ccccc1`, the max activation is -7.03% (inactive).

For the molecule `NC(=O)c1ncn([C@@H]2O[C@H](CN=C3NS(=O)(=O)c4ccccc43)[C@@H](O)[C@H]2O)n1`, the max activation is 40.4% (active).

In the case of `CCOC(=O)c1c(NC(=O)/C=C/c2ccc(OC)cc2)sc2c1CCC(C)C2` (centres undefined), the max activation was 59.2% (active).

With `Cc1c(NS(=O)(=O)c2cc(C(=O)NCCc3ccc(F)cc3)cc(Cl)c2Cl)c(=O)n(-c2ccccc2)n1C`, the max activation was 0.49% (inactive).

Turning to `Cc1noc(C)c1C(=O)NC(C)c1ccc2c(c1)OCO2` (centres undefined), the max activation was 17.7% (inactive).

As for `CCOC(=O)C1CCN(S(=O)(=O)c2c(C)noc2C)CC1`, the max activation is -8.75% (inactive).

Take `O=C(c1ccco1)N1CCN(Cc2cccc(C(F)(F)F)c2)CC1`: the max activation was 8.47% (inactive).

Take `COc1ccc(C2(C#N)CCC(C(=O)O)CC2)cc1OC1CCCC1` (centres undefined): the max activation is -0.732% (inactive).

`Cc1nnc(C(=O)NC(C)(C)c2nc(C(=O)NCc3ccc(F)cc3)c(O)c(=O)n2C)o1`: the max activation is 4.42% (inactive).

With `Cc1ccccc1-n1c(SCC(=O)Nc2cccc3ccccc23)nc(O)cc1=O`, the max activation was 0.0019% (inactive).

In the case of `O=C1CSc2ccc(S(=O)(=O)NCc3ccccc3)cc2N1`, the max activation is -4.53% (inactive).

Take `O=C(CSc1nnc(Cn2cnc3ccccc32)o1)c1ccccc1`: the max activation is 2.49% (inactive).

With `COc1cc(C(=O)N2CCN(C/C=C/c3ccccc3)CC2)cc(OC)c1C`, the max activation was 49.9% (active).

On to `CCc1ccc(NC(=O)CN2CCC(C(=O)c3ccc(OC)cc3)CC2)cc1`, for which the max activation was -15.3% (inactive).

As for `COc1cccc(C(=O)Nc2c3c(nn2-c2cccc(C)c2C)CS(=O)(=O)C3)c1OC`, the max activation is -20.8% (inactive).

Regarding `CCOC(=O)c1ccc(NC(=O)c2nc[nH]c2C(=O)NCc2ccccc2)cc1`, the max activation is 56.5% (active).
